# Source: PubChem BioAssay AID2013 (Sanford-Burnham Center for Chemical Genomics, 2009)
# In all, about 290,000 compounds went through this assay and about 370 (0.13%) were called active. The sample holds actives, similar compounds and a random draw of the others, so the mix is not that of the screen. Entries with a potency or affinity are not part of this list. Values without a mark were called inactive.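 The calls were made as follows: active = spots per cell inhibited over 60%, with over 100 cells counted and total cytoplasm intensity under 500,000; inconclusive = wells with under 100 cells, flagged as likely toxic; inactive = the rest.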
# Target: G-protein coupled receptor 55 (Homo sapiens) (UniProt Q9Y2T6)
# Sequence (Q9Y2T6 whole entry, looked up): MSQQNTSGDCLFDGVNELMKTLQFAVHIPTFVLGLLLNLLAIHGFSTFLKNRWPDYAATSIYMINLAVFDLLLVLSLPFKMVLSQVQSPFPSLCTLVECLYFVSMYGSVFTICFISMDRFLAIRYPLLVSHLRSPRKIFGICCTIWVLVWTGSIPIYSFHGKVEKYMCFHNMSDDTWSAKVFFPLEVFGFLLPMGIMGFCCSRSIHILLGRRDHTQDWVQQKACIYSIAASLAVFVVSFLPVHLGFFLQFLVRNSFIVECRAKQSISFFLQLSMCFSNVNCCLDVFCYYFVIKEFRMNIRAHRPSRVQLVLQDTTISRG
# Assay: inhibition of LPI-stimulated GPR55 beta-arrestin translocation – imaging, U2OS, beta-arrestin-GFP, LPI agonist, primary screen (AID 2013);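 also: U2OS cells stably carrying GPR55 and arrestin-GFP stimulated by 5 µM LPI near EC80; imaged beta-arrestin-GFP aggregate spots per cell after agonist stimulation; plate controls were LPI-stimulated DMSO wells for no effect and DMSO wells without LPI for full effect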
# Settings: LPI antagonism, at 10 µM, active compounds read high
row,Structure (SMILES),inhibition
1,COc1ccc2cc(C(=O)C3CCCN(C(=O)c4cc5nc(C)cc(C)n5n4)C3)ccc2c1 (configuration not stated),-6.7%
2,Clc1cccc(-c2cc3nc4c(c(N5CCN(c6cnccn6)CC5)n3n2)CCCC4)c1,-5.5%
3,Cc1ccc(C)c(N2CCN(C(=O)Cn3ncc4c([nH]c5ccc(C)cc54)c3=O)CC2)c1,0.4%
4,Cc1ccc(N2CN(CCc3ccccc3)CNC2=S)cc1,5%
5,N=c1c2c(ncn1Cc1ccco1)Oc1c(ccc3ccccc13)C2c1ccccc1 (configuration not stated),65.9% (active)
6,CCCn1c2c(c(O)c(C(=O)Nc3ncccc3O)c1=O)CCCC2,-10.6%
7,CCN(CC(O)Cn1c2ccccc2c2ccccc21)S(=O)(=O)c1ccc(C)cc1 (configuration not stated),22.4%
8,Cc1nnc(-c2cccc(Br)c2)c2cn(-c3ccccc3)nc12,9.1%
9,COc1cccc(C2CC(c3cccc(NS(C)(=O)=O)c3)=NN2C(=O)c2ccccc2)c1OC (configuration not stated),10.9%
10,O=S(=O)(/N=C/N1CCOCC1)c1ccc(Cl)cc1,8.2%
11,CCSc1n[nH]c2nc3c(c(=O)n12)C1(CCCC1)Cc1ccccc1-3,10.3%
12,CC(=O)Nc1ccc(C2(c3ccc(NC(C)=O)cc3)C(=O)Nc3ccccc32)cc1,10.2%
13,COc1ccc(-c2cc(C(=O)N3CCN(c4ccccc4O)CC3)c3ccccc3n2)cc1OC,13.3%
14,Cn1c(=O)c2ccccc2n2c(CCl)nnc12,5.8%
15,FC(F)(F)c1cccc(Cc2noc(CN3CCC(c4ccncc4)CC3)n2)c1,5.1%
16,O=C(Cn1c(=O)c(=O)n(Cc2ccccc2)c2ccc(Cl)cc21)Nc1cccc(F)c1,-4.5%
17,C#CCn1c(CCNC(=O)c2ccco2)nc2ccccc21,-12.6%
18,C1CCC(C23CC4CC(CC(C4)C2)C3)NC1 (configuration not stated),-4.6%
19,Cc1ccc(S(=O)(=O)N(CCCO)CC(O)CON=C2c3ccccc3-c3ccccc32)cc1 (configuration not stated),4%
20,C=CCOc1ccc(/C=N/NC(=O)CN2CCOCC2)cc1OCC,-14.5%
21,O=C(O)c1ccc(/C=N/NC(=O)c2cc(-c3ccc4c5c(cccc35)CC4)n[nH]2)cc1,4%
22,CCOc1ccc(NCc2cc3c(C(C)(C)C)nn(-c4ccccc4)c3[nH]c2=O)cc1,19.3%
23,COc1ccccc1NC(=O)CN1CCN(C2c3ccccc3-c3ccccc32)CC1,59.8%
24,COCCN=C1N[C@@H](c2ccccc2)C(C(=O)OC)=C(C)N1Cc1ccccc1,31.4%

row,Structure (SMILES),inhibition
1,COC(=O)c1ccc2c(c1)C(C)(C)C(/C=C/c1ccccc1O)=[N+]2C,11.5%
2,CCOC(=O)C(C(=O)OCC)c1cc(Br)c2noc3c2c1C(=O)c1ccccc1-3,-10.2%
3,CCCCC1(CO)C(=O)N(c2ccccc2)N(c2ccccc2)C1=O,-5.2%
4,Cc1cccc2c1c(N=NC(N)=S)c(O)n2C1OC(CO)C(O)C(O)C1O (configuration not stated),-13.4%
5,Cc1[nH]n(C(N)=S)c(=O)c1N=Nc1ccccc1C(F)(F)F,7.7%
6,CC(C)c1nc(N2CCN(C(=O)c3ccco3)CC2)c2c3c(sc2n1)CCCC3,98.6%
7,O=S(=O)(NC1CCCCC1Oc1ccccc1)c1ccc(Cl)cc1 (configuration not stated),12.4%
8,O=C(Nc1ccc(N2CCOCC2)cc1)c1cc(-c2ccncc2)nc2ccccc12,15.8%
9,CCOc1ccccc1CNS(=O)(=O)c1ccc(-c2cnc(C3CC3)o2)cc1,99.5%
10,N=c1c2c(ncn1CCN1CCOCC1)Oc1cc(O)ccc1C2c1ccccc1 (configuration not stated),16.4%
11,Clc1ccc(-c2nnnn2-c2ccc(Cl)cc2)cc1,7.1%
12,CC(C)c1nnc(NC(=O)CCC(=O)NCc2ccccc2Cl)s1,13%
13,N=c1c2c(-c3ccccc3)c(-c3ccccc3)n(Cc3ccco3)c2ncn1Cc1ccco1,29.6%
14,O=C(Nc1ccccc1)c1ccccc1Oc1ccc(C(F)(F)F)cc1[N+](=O)[O-],5.3%
15,COc1ccc(OC)c(-c2csc(N(CC3CCCO3)C(=O)C3CCCCC3)n2)c1 (configuration not stated),82.9% (active)
16,CCCN1C(=O)/C(=C/c2c(N3CCNC(=O)C3CC(=O)OCC)nc3c(C)cccn3c2=O)SC1=S (configuration not stated),88.9% (active)
17,Cc1c(N/C(=N/S(=O)(=O)c2ccc(Cl)cc2)c2ccccc2)c(=O)n(-c2ccccc2)n1C,-4.8%
18,Fc1ccc2[nH]c3c(N4CCN(c5ccccc5)CC4)ncnc3c2c1,-5.9%
19,COc1cccc(NC(=O)c2cccc(C(=O)Nc3cccc(OC)c3)c2)c1,-0.6%
20,CN(NC(=O)CN1C(=O)c2ccccc2C1=O)C1=NS(=O)(=O)c2ccccc21,-1.6%
21,CC(C)(NC(=O)N1CCCC1)c1cccc(C(C)(C)NC(=O)N2CCCC2)c1,0.9%
22,N#Cc1cccc(NC(=O)COC(=O)c2ccc3c(=O)n4c(nc3c2)CCC4)c1,3%
23,O=[N+]([O-])CC(=Nc1ccc(F)cc1)N/N=C\c1oc(O)c2ccccc12,15.6%
